NTMT1 inhibitor: NTMT1 methyltransferase inhibition. actives 2.5% (n = 59,000). NTMT1 MTase-Glo SAH luminescence, purified enzyme. Q9BV86. Potency, µM (highest dose often 114 µM), without a hit: at the highest dose activity change, negative = inhibition, most hits filed as inhibitors;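 further: potency means the concentration at half of the fitted maximal effect; plate controls were DMSO vehicle for no effect and no enzyme for full effect; nearly all actives have a fitted effect of over 65% in size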
Target sequence (Q9BV86 whole entry, looked up): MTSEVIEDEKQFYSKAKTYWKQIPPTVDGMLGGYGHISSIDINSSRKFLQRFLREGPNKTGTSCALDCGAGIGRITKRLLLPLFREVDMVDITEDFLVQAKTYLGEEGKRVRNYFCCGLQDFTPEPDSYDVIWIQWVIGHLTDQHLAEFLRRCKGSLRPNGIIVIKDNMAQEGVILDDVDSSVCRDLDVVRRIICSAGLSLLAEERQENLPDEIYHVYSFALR
p53null 39C tox: p53 null cell cytotoxicity, nonpermissive temperature; H1299 p53-null (neo) cells, 39C, ATPlite viability, 24 h; Potency, µM (highest dose often 46.1 µM), for the others: at the highest dose activity, negative = cell killing, hits mostly cytotoxic; actives 0.97% (n = 55,000); AID 904;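 further: potency means the concentration at half of the fitted maximal effect; 0% = DMSO only and -100% = full killing by 100 µM tamoxifen; nearly all actives have a fitted effect of over 50% in size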
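H1299 lung cancer cells, p53-null (H1299-neo) or expressing p53 A138V (H1299-p53A138V), were plated overnight at 37C, then exposed to compounds at up to 46 uM for 24 hr at 39C. Viability was read by ATP-based luminescence.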
GPR32 ag: activates human resolvin D1 receptor GPR32 | CHO-K1 GPR32 beta-arrestin PathHunter luminescence, 90 min; zero percent set by DMSO-only wells | actives 2.5% (n = 48,000) | O75388 | activation, % at 76.9 µM;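 active means activation of at least 60% and not above a set upper limit, about 1 call in 100 departs from these limits; inconclusive means activation of 40% to 60%, or above that upper limit; inactive means activation under 40%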; further: 0% is about no effect
Target sequence (O75388 whole entry, looked up): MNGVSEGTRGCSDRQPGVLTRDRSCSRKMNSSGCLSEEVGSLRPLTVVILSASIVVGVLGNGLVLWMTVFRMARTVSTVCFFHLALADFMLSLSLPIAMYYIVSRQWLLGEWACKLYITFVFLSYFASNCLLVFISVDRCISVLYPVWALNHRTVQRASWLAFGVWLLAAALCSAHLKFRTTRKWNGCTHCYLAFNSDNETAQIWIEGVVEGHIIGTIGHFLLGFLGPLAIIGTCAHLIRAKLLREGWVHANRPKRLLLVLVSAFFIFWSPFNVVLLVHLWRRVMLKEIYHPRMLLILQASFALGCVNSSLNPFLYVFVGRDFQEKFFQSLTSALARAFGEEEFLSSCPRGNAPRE
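Engineered CHO-K1 line co-expressing GPR32-ProLink and EA-beta-arrestin. Compound treatment lasted 90 min at 37 °C. Luminescence was recorded after 1 h with substrate at ambient temperature, relative to DMSO basal wells.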
p53null 32C kill: kills p53 null cells at the permissive temperature; H1299-neo p53 null cells, ATP luminescence, 24 h, 32C; Potency, µM (titrated, usually from 46.1 µM), inactives show at the highest dose activity change, negative = cytotoxicity, hits mostly cytotoxic; actives 0.62% (n = 55,000); AID 903;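 further: potency means the concentration at half of the fitted maximal effect; 0% = DMSO only and -100% = full killing by 100 µM tamoxifen; nearly all actives have a fitted effect of over 55% in size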
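ATP-content luminescence in p53-null H1299-neo cells after 24 h compound exposure (up to 46 uM) at 32C permissive temperature; 0% and 100% killing set by DMSO and 100 uM tamoxifen; Hill-equation AC50.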
GALC G270D act: enhancers of human galactocerebrosidase G270D mutant activity in cells. P54803. 145M-Twi-hGALC-G270D cells (Twitcher mouse brain line with human GALC G270D), HMU-beta-Gal fluorescence, 48 h. Potency, µM (highest dose often 57.5 µM), usual class: activators. actives 0.1% (n = 45,000). AID 1159614; further: potency means the concentration at half of the fitted maximal effect; 0% is about no effect; nearly all actives have a fitted effect of over 65% in size
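Live 145M-Twi cells (Twitcher mouse brain-derived, GALC-null) stably expressing human GALC-G270D, with a wild-type GALC line, were compound-treated. Residual GALC activity was then read as fluorescence from 0.1 mM final HMU-β-gal at pH 5.2; higher signal means activation.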
OvCa metastasis: ovarian cancer metastasis inhibition, 3D TME model; actives 0.1% (n = 46,000); SKOV3ip1-GFP adhesion/invasion on 3D omental model, fluorescence; Potency, µM (top dose mostly 45.8 µM), inactives show at the top dose activity change, negative = inhibition, usual class: inhibitors;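 further: potency means the concentration at half of the fitted maximal effect; plate controls were DMSO wells for no effect and tomatine positive control wells for full effect; nearly all actives have a fitted effect of over 65% in size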
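Primary human omental fibroblast/mesothelial 3D culture pre-formed 48 h. SKOV3ip1-GFP cells added with compounds (0.36-46 umol/L), incubated 2 h RT/16 h 37 C, fixed; GFP cells quantified at 488/509 nm.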
* = called active by the depositor; i = inactive; ? = inconclusive; . = no result shown; ! = not confirmed by another sample; [ ] = another dose, or the depositor's remark. In the library only some 4% were active in any assay of this set; here they are far more common. Unless noted, the call rests on the fitted dose curve; in most records, active means well fitted curve in the direction sought with a large enough effect; inconclusive means small, poorly fitted or top-dose-only effect, or another doubt; inactive means no such curve, though single readings can be large; an effect the other way counts as inactive or inconclusive.

SMILES	NTMT1 inhibitor	p53null 39C tox	GPR32 ag	p53null 32C kill	GALC G270D act	OvCa metastasis
COc1ccccc1OCCSc1nc(-c2ccc(C(C)(C)C)cc2)nc2cc(=O)[nH]n12	.	29.4%	65.5*	12.4%	.	-7.4%
CCn1c(=O)cc(OCC(=O)NCc2ccccc2OC)c2ccccc21	-0.7%	-5.9%	118.0*	-1.3%	i	i
O=C(CCNS(=O)(=O)c1ccc2c(c1)CCN2C(=O)C1CC1)N1CCN(c2ccc(F)cc2)CC1	14.7%	17.7%	69.2*	9.3%	i	-3.0%
O=S(=O)(Nc1nc2n(n1)C(c1ccc(F)cc1)C=C(c1ccc(Cl)cc1)N2)c1ccccc1 (stereo unspecified)	16.1%	-9.0%	94.8*	-6.6%	i	6.1%
COc1ccccc1OCC(=O)NC1CC(=O)N(c2ccc3c(c2)OCCO3)C1 (stereo unspecified)	2.1%	14.3%	-4.5	0.7%	i	i
c1ccc(Nc2nc3ccccc3n3cnnc23)cc1	.	22.2%	.	22.4%	.	.
Cc1c(C)n(Cc2ccccc2)c2ccc(C(=O)NCc3ccc(OC(C)C)cc3)cc12	-5.0%	-2.6%	-15.9	7.5%	i	7.5%
CC1=C(CO)C(=O)O[C@@H]([C@@H](C)[C@H]2CC[C@H]3[C@@H]4C[C@H]5O[C@]56[C@@H](O)C=CC(=O)[C@]6(C)[C@H]4CC[C@]23C)C1	0.8%	.	.	.	.	.
Cc1cccc(CNc2ncnc3ccc(-c4cccnc4)cc23)c1	-10.2%	.	.	.	.	.
O=C(c1ccc(F)cc1)N1c2nc(-c3ccco3)nn2C2(CCCCC2)[C@@H]2CCCC[C@@H]21	-17.0%	-7.5%	-35.4	2.1%	i	i
C=C(C)[C@@H]1CC[C@]2(C(=O)O)CC[C@]3(C)C(CCC4[C@]5(C)C(CC[C@]43C)C(C)(C)[C@@H](O)[C@@H]5C(=O)O)C12 (stereo partly specified)	-14.2%[29.8 µM]	.	.	.	.	.
Cc1cc(C)cc(Nc2cc(C(=O)NCCCN(C)C3CCCCC3)c3ccccc3n2)c1	-15.4%	12.6µM*	-2.0	?	i	-23.2%
COC(=O)C1=C(C)NC(C)=C(C(=O)OCCc2ccc(N3CCN(C(c4ccccc4)c4ccccc4)CC3)cc2)C1c1cccc([N+](=O)[O-])c1 (stereo unspecified)	-0.8%[57.5 µM]	.	0.0	.	i	.
CCOc1ccc(S(=O)(=O)N2CCC(n3c(C)nc4cccnc43)CC2)cc1	-7.5%	-4.3%	75.6*	-8.9%	i	9.2%
COc1ccc(C(=O)N2CCC(c3nc4ccccc4s3)CC2)cc1Cl	1.6%	?	75.5*	19.5%	i	-11.8%
CC1=C(C(=O)N(C)C)C(c2ccccc2Br)N=C(Nc2nc3ccccc3o2)N1 (stereo unspecified)	5.2%[57.5 µM]	.	.	.	.	.
Cc1cccc(N/C=C/C(=O)c2cccs2)c1C	.	.	.	14.1µM*	.	.
CNCc1ccc(C)c(NC(=O)c2ccc(Nc3nc(-c4ccccc4)c4ccccc4n3)cc2)c1	35.5µM*	.	.	.	.	.
O=C(Nc1ccc(F)c(Cl)c1)C1CCCN1S(=O)(=O)c1ccc(F)cc1 (stereo unspecified)	4.6%	7.3%	83.3*	1.2%[9.22 µM]	i	4.2%
OC(COc1cc(Cl)c(Cl)cc1Cl)CN1CCN(c2ncccn2)CC1 (stereo unspecified)	.	-4.7%[1.84 µM]	.	.	.	.
COc1ccc(Nc2c3c(nc4nncn24)CCC3)cc1OC	13.1%	-17.6%	93.3*	-3.4%	i	i
CCOC(=O)c1noc2ncn(CC(=O)Nc3cccc(Cl)c3)c(=O)c12	-2.3%	6.2%	14.1	0.7%	i	12.5%
O=C(Nc1ccc2c(c1)CCC2)C1CCCO1 (stereo unspecified)	.	-17.6%	.	-10.2%	.	.
COc1cc(C(C)=O)ccc1OCCCN1CCC(c2noc3cc(F)ccc23)CC1	?	.	70.9*	.	i	11.3%
CCC(=O)N1CCc2cc(S(=O)(=O)N(C)c3cccc(C)c3)ccc21	3.6%	-17.7%	63.2*	-2.4%	i	-8.0%
SMILES	NTMT1 inhibitor	p53null 39C tox	GPR32 ag	p53null 32C kill	GALC G270D act	OvCa metastasis
CC(C)c1cc(-c2n[nH]c(=O)n2-c2ccc3c(ccn3C)c2)c(O)cc1O	28.2µM*!	.	.	.	.	6.1%
COc1cc(C(=O)NC2CCN(C)CC2)ccc1Nc1ncc2c(n1)N(C1CCCC1)CC(F)(F)C(=O)N2C	28.2µM*	.	.	.	.	.
COCCNC(=O)Cn1nc(C)c2c(C)n(-c3ccc(C)cc3)nc2c1=O	0.0%	7.9%	-13.9	-6.0%	i	-5.6%
Cc1cccc(Cn2c(Cc3ccccc3)nc3ccccc32)c1	11.5%	20µM*	-42.4	51.4%	i	-2.4%
CN1CCN(CCC(=O)N2c3ccccc3Sc3ccc(C(F)(F)F)cc32)CC1	?	.	26.2	.	i	.
NS(=O)(=O)c1ccc(CCNC(=O)c2nc(SCc3ccccc3F)ncc2Cl)cc1	-3.3%	7.6%	82.6*	-6.5%	i	-1.9%
Nc1cc(COc2c(Cl)cc(C[C@H](N)C(=O)O)cc2Cl)c2oc(-c3ccccc3)nc2c1	-2.1%	.	.	.	.	.
COc1ccc(N2CCN(C(=O)CCNS(=O)(=O)c3ccc4c(c3)CCN4C(=O)C3CC3)CC2)cc1	1.9%	-25.0%	20.2	-0.9%	i	-5.6%
COc1cc(OC2CCN(C)CC2)ccc1Nc1ncc2c(n1)n(C1CCCC1)c(=O)n2C	-5.0%	.	.	.	.	18.0%
Cc1ccc(NC(=O)CN2C(=O)COc3ccc(S(=O)(=O)NC4CCCC4)cc32)cc1Cl	5.5%	-11.1%	106.4*	6.6%	i	0.3%
CN1CCN(c2ccc(Nc3ncc4cc(C#N)c(=O)n(C5CCCC5)c4n3)cc2)CC1	-16.7%	.	.	.	.	.
Cc1cc2c(s1)c1cnn(Cc3ccc(Cl)cc3)c(=O)c1n2C	89.1µM*	.	.	.	.	.
O=C(Nc1cccc(-c2cn3cccnc3n2)c1)c1cc(Br)ccc1Cl	8.3%	23.8%	82.8*	0.6%	i	3.6%
COc1ccc(C2OCC3C(c4cc(OC)c5c(c4)OCO5)OCC23)cc1OC (stereo unspecified)	1.4%[29.8 µM]	.	.	.	.	.
COc1cc(NC(=O)CN(c2cc(C)cc(C)c2)S(=O)(=O)c2c(C)[nH]c(=O)[nH]c2=O)cc(OC)c1	12.8%	-26.5%	11.5	5.1%	i	0.7%

Screening data as filed in PubChem BioAssay.
